# Results taken from PubChem BioAssay (NCATS).
# A number with no mark means an inactive call. Records with an inconclusive call do not appear. A call without a number means that no potency is given here. The source made the active and inactive calls. Calls come from the whole dose curve; as a rule, active = well fitted curve in the direction sought with a large enough effect; inconclusive = small, poorly fitted or top-dose-only effect, or another doubt; inactive = no such curve, though single readings can be large; an effect the other way counts as inactive or inconclusive.
# Target: Cytochrome P450 2C19 (Homo sapiens) (UniProt P33261)
# Sequence (P33261 whole entry, looked up): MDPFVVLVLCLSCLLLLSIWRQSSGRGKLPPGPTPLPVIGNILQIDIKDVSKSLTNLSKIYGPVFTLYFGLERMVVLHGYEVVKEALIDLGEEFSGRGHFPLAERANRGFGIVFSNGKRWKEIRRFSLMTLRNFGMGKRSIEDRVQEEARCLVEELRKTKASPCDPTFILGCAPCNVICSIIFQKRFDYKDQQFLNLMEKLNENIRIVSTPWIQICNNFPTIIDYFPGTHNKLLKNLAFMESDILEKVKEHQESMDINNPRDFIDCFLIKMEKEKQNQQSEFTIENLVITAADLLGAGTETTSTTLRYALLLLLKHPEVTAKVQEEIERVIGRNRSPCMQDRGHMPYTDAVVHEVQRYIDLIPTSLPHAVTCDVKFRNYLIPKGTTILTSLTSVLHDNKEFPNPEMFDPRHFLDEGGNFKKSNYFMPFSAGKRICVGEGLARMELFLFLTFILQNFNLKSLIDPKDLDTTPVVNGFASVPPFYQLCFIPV
# Experiment: qHTS Assay for Inhibitors and Substrates of Cytochrome P450 2C19 (AID 899); note: nearly all actives have a fitted effect of over 60% in size
# Details: recombinant CYP2C19, luciferin-H EGE luminescence; series mostly up to 57.1 µM
# Outline: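 Human CYP2C19 (5nM) with Luciferin-H EGE at 10uM (its KM) in 50mM KPO4 was preincubated with compound for 10 min at 37C. NADPH regeneration started a 60 min 37C reaction. Luciferin was read by luminescence, normalized to 57uM ketoconazole.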
SMILES,"activity, negative = inhibition",Potency
Cc1cccc(Nc2cc(Cl)nc(SCC(=O)O)n2)c1C,16.3% [at 11.4 µM],
O=c1cc(CO)occ1O,,inactive
C=Cc1c(C)c2cc3[nH]c(cc4nc(cc5nc(cc1[nH]2)C(C)=C5CCC(=O)O)C(CCC(=O)O)=C4C)c(C)c3C=C,,inactive

# System: not listed separately
# Experiment: Confirmation and Secondary Assay for Modulators of Hemoglobin Beta Chain Splicing at IVS2 654 locus (AID 910);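 note: per-well total GFP intensity by laser scanning cytometry after 2-day treatment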
# Details: HeLa EGFP-654 splicing reporter, GFP fluorescence, 48 h; series mostly up to 46.1 µM
# Outline: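 HeLa cells stably carrying EGFP interrupted by mutant beta-globin IVS2-654 intron (CMV-driven) were treated with compound for 2 days at 37C; corrected splicing was scored as total peak GFP intensity per well (488 nm excitation, 500-520 nm emission).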
row,SMILES,outcome
1,OCCN1CCN(CCCN2c3ccccc3Sc3ccc(Cl)cc32)CC1,inactive
2,CCCCN(CCCC)CCCOC(=O)c1ccc(N)cc1,inactive
3,CC(CN(C)C)CN1c2ccccc2CCc2ccccc21 (configuration not stated),inactive
4,Cc1cccc(Nc2cc(Cl)nc(SCC(=O)O)n2)c1C,inactive
5,c1ccc2c(CC3=NCCN3)cccc2c1,inactive
6,Cc1c(Cl)cccc1Nc1ccccc1C(=O)O,inactive
7,COc1ccc(Cl)cc1C(=O)NCCc1ccc(S(=O)(=O)NC(=O)NC2CCCCC2)cc1,inactive
8,CCN(CC)C(C)CN1c2ccccc2Sc2ccccc21 (configuration not stated),inactive
9,NC(=O)NC(=O)Cc1ccccc1,inactive
10,C=Cc1c(C)c2cc3[nH]c(cc4nc(cc5nc(cc1[nH]2)C(C)=C5CCC(=O)O)C(CCC(=O)O)=C4C)c(C)c3C=C,inactive
11,CCN(CC)CCNC(=O)c1cc(Cl)c(N)cc1OC,inactive
12,NS(=O)(=O)c1cc2c(cc1Cl)NC(CSCc1ccccc1)=NS2(=O)=O,inactive
13,c1ccc(CN(CC2=NCCN2)c2ccccc2)cc1,inactive
14,CN(C)CCCN1c2ccccc2Sc2ccc(Cl)cc21,inactive

# System: not listed separately
# Experiment: qHTS Assay for Identification of Small Molecule Agonists for Thrombopoietin (TPO) Signaling Pathway (AID 917)
# Details: TPO signaling pathway reporter cells, agonist qHTS, stimulated with TPO at its EC50; series mostly up to 38.5 µM
# Outline: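 Reporter: GpIIb promoter–luciferase in murine Ba/F3 expressing human TPO receptor. Pre-starved of IL-3 overnight; compounds with 26 pM TPO, 24 hrs, 37 C/5% CO2; luminescence read.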
row,SMILES,outcome
1,C[C@]12CC[C@@H]3c4ccc(O)cc4CC[C@H]3[C@@H]1CCC2=O,inactive
2,C#CCN(C)Cc1ccccc1,inactive
3,CCCCCCCCCCCCCCCC(=O)NCCO,inactive
4,COc1ccc(Cl)cc1C(=O)NCCc1ccc(S(=O)(=O)NC(=O)NC2CCCCC2)cc1,inactive
5,C=Cc1c(C)c2cc3[nH]c(cc4nc(cc5nc(cc1[nH]2)C(C)=C5CCC(=O)O)C(CCC(=O)O)=C4C)c(C)c3C=C,inactive
6,N=c1c[n+](N2CCOCC2)[n-]o1,inactive
7,CCN(CC)CCNC(=O)c1cc(Cl)c(N)cc1OC,inactive
8,CC(=O)OCC(=O)[C@@]1(O)CC[C@H]2[C@@H]3CCC4=CC(=O)CC[C@]4(C)[C@H]3C(=O)C[C@@]21C,inactive
9,CC(C)NC[C@H](O)c1ccc(O)c(O)c1,inactive
10,NC1CCN(c2cccc(Cl)n2)CC1,inactive
11,CCCn1cnc2c1c(=O)n(CCCCC(C)=O)c(=O)n2C,inactive

# System: not listed separately
# Experiment: qHTS Assay for Identification of Small Molecule Antagonists for Thrombopoietin (TPO) Signaling Pathway (AID 918); note: potency is the fitted concentration of half-maximal effect; nearly all actives have a fitted effect of over 60% in size
# Details: TPO-dependent cell signaling reporter, antagonist mode
# Outline: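 Ba/F3 (murine, hTPO-R, GPIIb-luc reporter); overnight IL-3 withdrawal; cpd + TPO 26 pM final (EC50); 24 h 37 C/5% CO2; Steadylite luminescence after 10 min RT.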
row,SMILES,Potency
1,OCCN1CCN(CCCN2c3ccccc3Sc3ccc(Cl)cc32)CC1,15.8 µM (active)
2,OCc1cc(C(O)CNCCCCCCOCCCCc2ccccc2)ccc1O (configuration not stated),10 µM (active)
3,CN(C)CCCN1c2ccccc2Sc2ccc(Cl)cc21,12.6 µM (active)

# System: not listed separately
# Experiment: Confirmation and Secondary Assay for Modulators of Hemoglobin Beta Chain Splicing at IVS2 705 locus (AID 930);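 note: HeLa cells stably expressing the EGFP-705 splicing reporter; GFP fluorescence per well restored by corrected splicing of the IVS2-705 intron in EGFP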
# Details: HeLa EGFP-705 splicing reporter, GFP fluorescence, 48 h; series mostly up to 46.1 µM
# Outline: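 HeLa IVS2-705 EGFP reporter cells, 500/well, compound 2 d at 37C; correct splicing yields fluorescent EGFP. Control: 500 nM antisense PNA. Read-out: total peak GFP intensity.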
row,SMILES,Potency
1,OCCN1CCN(CCCN2c3ccccc3Sc3ccc(Cl)cc32)CC1,inactive
2,Cc1cccc(Nc2cc(Cl)nc(SCC(=O)O)n2)c1C,inactive
3,c1ccc2c(CC3=NCCN3)cccc2c1,inactive
4,C=Cc1c(C)c2cc3[nH]c(cc4nc(cc5nc(cc1[nH]2)C(C)=C5CCC(=O)O)C(CCC(=O)O)=C4C)c(C)c3C=C,inactive
5,NS(=O)(=O)c1cc2c(cc1Cl)NC(CSCc1ccccc1)=NS2(=O)=O,inactive

# Target: Muscarinic acetylcholine receptor M1 (Rattus norvegicus) (UniProt P08482)
# Sequence (P08482 whole entry, looked up): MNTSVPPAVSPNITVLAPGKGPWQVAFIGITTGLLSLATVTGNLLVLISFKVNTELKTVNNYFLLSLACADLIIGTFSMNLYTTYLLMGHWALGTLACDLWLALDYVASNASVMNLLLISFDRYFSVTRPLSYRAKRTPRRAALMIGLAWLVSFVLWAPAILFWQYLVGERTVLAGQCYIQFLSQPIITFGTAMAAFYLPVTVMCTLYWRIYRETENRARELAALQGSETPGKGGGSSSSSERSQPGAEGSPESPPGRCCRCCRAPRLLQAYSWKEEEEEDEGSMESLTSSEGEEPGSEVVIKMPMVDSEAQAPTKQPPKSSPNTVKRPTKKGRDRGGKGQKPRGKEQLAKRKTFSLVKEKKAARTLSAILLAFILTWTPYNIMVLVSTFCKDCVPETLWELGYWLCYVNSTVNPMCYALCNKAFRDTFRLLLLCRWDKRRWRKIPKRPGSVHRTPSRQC
# Experiment: qHTS Assay for Antagonists of Acetylcholine Muscarinic M1 Receptor: Kinetic Measurement of Intracellular Calcium Response (AID 943);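 note: Fluo-4 calcium signal as peak divided by basal fluorescence over 4 min; nearly all actives have a fitted effect of over 75% in size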
# Details: M1-expressing cells, kinetic intracellular calcium fluorescence; series mostly up to 35.3 µM
# Outline: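 Rat M1-CHO cells, 2000/well, overnight → Fluo-4 no-wash dye with probenecid, 1 h 37C → compound 10 min, room temp → basal read 6 s → carbachol EC80 (100 nM) → 4 min kinetic read; peak/basal.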
row,SMILES,Potency
1,C#CCN(C)Cc1ccccc1,inactive
2,C=Cc1c(C)c2cc3[nH]c(cc4nc(cc5nc(cc1[nH]2)C(C)=C5CCC(=O)O)C(CCC(=O)O)=C4C)c(C)c3C=C,inactive
3,CCCn1cnc2c1c(=O)n(CCCCC(C)=O)c(=O)n2C,inactive

# Target: Muscarinic acetylcholine receptor M1 (Rattus norvegicus) (UniProt P08482)
# Experiment: qHTS Assay for Antagonists of Acetylcholine Muscarinic M1 Receptor: Measurement of IP-One Response (AID 944); note: nearly all actives have a fitted effect of over 75% in size
# Details: CHO-M1 cells, IP-One HTRF, antagonist mode; series mostly up to 46.1 µM
# Outline: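 M1-CHO (rat), 2000 cells/well, overnight recovery; cpd 10 min; carbachol EC80 (200 nM), 30 min, HEPES buffer + 50 mM LiCl pH 7.4; IP-One HTRF, Ex 337, Em 620/665 nm.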
row,SMILES,Potency
1,C#CCN(C)Cc1ccccc1,inactive
2,CCCCCCCCCCCCCCCC(=O)NCCO,inactive
3,COc1ccc(Cl)cc1C(=O)NCCc1ccc(S(=O)(=O)NC(=O)NC2CCCCC2)cc1,inactive
4,C=Cc1c(C)c2cc3[nH]c(cc4nc(cc5nc(cc1[nH]2)C(C)=C5CCC(=O)O)C(CCC(=O)O)=C4C)c(C)c3C=C,inactive
5,N=c1c[n+](N2CCOCC2)[n-]o1,inactive
6,CCN(CC)CCNC(=O)c1cc(Cl)c(N)cc1OC,inactive
7,OCc1cc(C(O)CNCCCCCCOCCCCc2ccccc2)ccc1O (configuration not stated),inactive
8,CCCn1cnc2c1c(=O)n(CCCCC(C)=O)c(=O)n2C,inactive
